This is part of a sample that, as a whole, favours compounds with a hit. Of some 83,000 tested, about 20% had one in any assay.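 Cell lines were cultured in 96-well plates, exposed to a single compound concentration, and assessed for percent growth 48 hours later.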 Values without a mark were called inactive. Active and inactive are the calls of the source. Rule for the calls: active = growth percent below 10; inactive = the rest.
Legend:
Assay in all cases: NCI-60 one-dose screen, 48 h (100 = growth as untreated, 0 = no growth, -100 = all killed)
Settings in all cases: 10 µM unless noted
NCI-H23 lung = tested on: NCI-H23 lung
NCI-H226 lung = tested on: NCI-H226 lung
NCI-H322M lung = tested on: NCI-H322M lung
HOP-62 NSCLC = tested on: HOP-62 NSCLC
NCI-H460 lung = tested on: NCI-H460 lung
HOP-92 NSCLC = tested on: HOP-92 NSCLC
NCI-H522 lung = tested on: NCI-H522 lung
A549/ATCC NSCLC = tested on: A549/ATCC NSCLC
786-0 renal = tested on: 786-0 renal
COLO 205 colon = tested on: COLO 205 colon
DU-145 prostate = tested on: DU-145 prostate
K-562 leukemia = tested on: K-562 leukemia
MALME-3M melanoma = tested on: MALME-3M melanoma
MDA-MB-231 breast = tested on: MDA-MB-231 breast
RXF 393 renal = tested on: RXF 393 renal
SF-268 CNS = tested on: SF-268 CNS
SF-295 CNS = tested on: SF-295 CNS
SF-539 CNS = tested on: SF-539 CNS
UACC-257 melanoma = tested on: UACC-257 melanoma
M14 melanoma = tested on: M14 melanoma

| Compound | growth (NCI-H23 lung) | growth (NCI-H226 lung) | growth (NCI-H322M lung) | growth (HOP-62 NSCLC) | growth (NCI-H460 lung) | growth (HOP-92 NSCLC) | growth (NCI-H522 lung) | growth (A549/ATCC NSCLC) | growth (786-0 renal) | growth (COLO 205 colon) | growth (DU-145 prostate) | growth (K-562 leukemia) | growth (MALME-3M melanoma) | growth (MDA-MB-231 breast) | growth (RXF 393 renal) | growth (SF-268 CNS) | growth (SF-295 CNS) | growth (SF-539 CNS) | growth (UACC-257 melanoma) | growth (M14 melanoma) |
| --- | --- | --- | --- | --- | --- | --- | --- | --- | --- | --- | --- | --- | --- | --- | --- | --- | --- | --- | --- | --- |
| COc1ccc2nc(-c3ccc(-c4noc(-c5cc(OC)c(OC)c(OC)c5)n4)cc3)[nH]c2c1 | 63.8% | 86% | 101% | 76.8% | 56.3% | 76.2% | 74.9% | 45.8% | 77.8% | 78.4% | 57.4% | 14.7% | -33% (active) | 41.4% | 58.2% | 50.5% | 83.3% | -24.4% (active) | 102% | 63% |
| Brc1ccc(Nc2csc(-c3ccccn3)n2)cc1 | 87.7% | 70.1% | 84.1% | 88.2% | 96.7% | 102% | 78.9% | 99.4% | 98.9% | 111% | 94.6% | 84.5% | 99.4% | 81.9% | 106% | 90.9% | 88.8% | 95% | 111% | 93.3% |
| C=C1C(=O)O[C@H]2[C@H]1CC/C(CNC(=O)CCc1ccc(OC)cc1)=C\CC[C@@]1(C)O[C@@H]21 | 85.3% | 89.9% | 91.4% | 83.6% | 90.4% | 19.8% | 20.2% | 81.7% | 34% | 15.1% | 24.2% | 19.4% | 69.2% | 65.8% | 44.6% | 79.5% | 91.9% | 31.1% | 53.1% | 42.5% |
| Cc1ccc(NC(=O)Cc2ccc(/C=C/C(=O)c3ncc[nH]3)cc2)cc1 | 41.6% | 89.7% | 63.9% | 43.4% | 7.31% (active) | 82% | 43.6% | 62.1% | 29.7% | 49.2% | 16% | 8.84% (active) | 96.3% | 56.6% | 52.7% | 24.7% | 24% | -14.8% (active) | 83.4% | 82.5% |
| O=C(N/N=C/c1ccc(Oc2ccccc2)cc1)c1cnn2c1NC(c1ccccc1)C2 (stereo not given) | 61.2% | 89.2% | 32.2% | 33.6% | 1.16% (active) | 74.2% | 51.3% | 8.65% (active) | 41% | 51.6% | 49.2% | 46.4% | 20.5% | 72.8% | 71.5% | 64.5% | 18.6% | 37.5% | 59.8% | 46.2% |
| O=C(/C=C(/C=C/c1csc2ccccc12)OB(F)F)/C=C/c1csc2ccccc12 | 23% | 27.9% | 96.9% | 90.7% | 66.7% | 44.6% | 2.34% (active) | 70.1% | -2.14% (active) | -2% (active) | 28.5% | 23.2% | 9.2% (active) | 2.45% (active) | -28.4% (active) | 5.79% (active) | 87% | 40.8% | 57.7% | 8.88% (active) |
| CCCCCCCCOc1ccc(/C=N/Nc2cc(C)nc3ccc(Br)cc23)cc1 | 81.9% | 97.4% | 95.6% | 87.5% | 16.1% | 105% | 71.6% | 27.9% | 28.9% | 83.9% | 33.5% | 10.7% | 40.8% | 33.2% | 88.3% | 86.3% | 78.8% | 32.6% | 84% | 53.6% |

Reference: PubChem BioAssay (NCI)
